Assay outcomes as filed in PubChem BioAssay.
In the library only some 1.5% were active in any assay of this set; here they are far more common.
eIF4E-4G inh = blocks eIF4E binding to eIF4G; P63073+Q04637; TR-FRET eIF4E-eIF4GI(517-606) binding, 2 h; inhibition, % at 21.7 µM; 220,000 compounds, 0.37% hits; AID 782;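 active = inhibition above about 30%, limit read from the data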
eIF4H inh = inhibitors of RNA binding by human eIF4H. eIF4H fluorescence polarization binding assay. 290,000 compounds, 0.94% hits. inhibition, % at 35 µM. AID 2012;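 also: calls also rest on retests at 20 µM and on dose response follow-up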
PABP1 MLLE inh = inhibitors of microRNA-mediated deadenylation, human PABP1 MLLE binding | P11940 | GST-MLLE / FITC-PAM2 fluorescence polarization | inhibition, % at 20 µM | 360,000 compounds, 0.36% hits | AID 588489; in the data active = inhibition above about 35%, passing the limit was not always enough
PABP FP inh = PABP-poly(A) binding inhibition. PABP-poly(A) RNA binding, fluorescence polarization. calls only at 35 µM. P11940. 290,000 compounds, 1% hits;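 also: calls also rest on retests at 20 µM and on dose response follow-up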
Large screens that a line does not name were inactive; [ ] = remark or other dose. Unless noted, no rule for the calls is given here.

COC(=O)C1=C(C)N(c2ccc(OC)cc2)C(C)=C(C(=O)OC)C1c1ccccc1	none
CCc1ccccc1NC(=O)c1cccc(NC(=O)/C=C/c2ccco2)c1	none
Cc1cc(Br)cn2c(Cc3cccc(F)c3)c(-c3ccccc3)nc12	none (no result: eIF4E-4G inh, eIF4H inh, PABP FP inh)
C=C(C)C(=O)Nc1cccc(C2=NOC3(C2)C[C@@H](C(N)=O)N(C(=O)[C@H]2CCC(=O)N2)C3)c1 (some centres not stated)	eIF4H inh 103
O=C(CN1C(=O)S/C(=C\c2ccc(Cl)cc2)C1=O)NNC(=O)c1ccccc1O	eIF4E-4G inh 32.6
O=C1C=C(NNC(=O)c2cccnc2)CC(c2ccco2)C1 (configuration not stated)	eIF4H inh inconclusive, PABP1 MLLE inh 45
CCOC(=O)C1=C(CC)OC(N)=C(C#N)C1c1cccs1 (configuration not stated)	none
CN(C)c1ncc(C2=C(Cl)C(=O)C(N3CCCC3)=C(Cl)C2=O)s1	eIF4E-4G inh 53.1[fluorescence artefact?], PABP1 MLLE inh 41.1 (no result: eIF4H inh, PABP FP inh)
Cc1ccc(S(=O)(=O)Nc2nc3ccccc3nc2Nc2cccc(S(=O)(=O)N3CCCC3)c2)cc1	eIF4H inh inconclusive, PABP1 MLLE inh 44.9, PABP FP inh inconclusive
S=c1[nH]nc(-c2ccco2)n1/N=C/C=C/c1ccccc1	none
O=C(NN1C(=O)/C(=C/c2ccc(O)cc2)SC1=S)c1ccccc1O	PABP FP inh active (no result: eIF4E-4G inh)
O=C(CSc1nc(-c2ccccc2)nc2c1Cc1ccccc1O2)Nc1ccc(C(=O)O)cc1	eIF4E-4G inh 60
CCOc1ccccc1NC(=O)CSc1nnc(-c2cccnc2)o1	PABP1 MLLE inh 50 (no result: eIF4E-4G inh, eIF4H inh, PABP FP inh)
C=CCn1c(O)c(N=NC(=S)Nc2ccccc2F)c2cc(S(=O)(=O)N3CCOCC3)ccc21	PABP1 MLLE inh 42
CCCCCc1ccc(C(=O)CCCC)c(=S)[nH]1	PABP1 MLLE inh 38
COc1ccc(NC(=O)C[C@H]2C(=O)N(CCc3ccccc3)C[C@@H]2c2ccc(OC)cc2)cc1	none (no result: eIF4E-4G inh, eIF4H inh, PABP FP inh)
c1cnc2nc(-c3ccc4c(c3)OCO4)cn2c1	none
CC(C)(C)c1ccc(C(=O)OC/C(O)=C(\C#N)c2nc3ccccc3s2)cc1	none
Cc1ccc(S(=O)(=O)NN=C2CCCc3ccccc32)cc1	none (no result: eIF4E-4G inh, eIF4H inh, PABP FP inh)
NC(=S)N/N=C1\c2ccccc2-c2c(C(=O)O)cccc21	none (no result: eIF4E-4G inh)
Cc1cccc(N(C)C(=O)CN(C)S(=O)(=O)c2ccc3c(c2)c(=O)n(C)c(=O)n3C)c1	none (no result: eIF4E-4G inh)
Cc1ccccc1C(=O)NC1CC2CCCC(C1)N2CC(C)C (configuration not stated)	none (no result: eIF4E-4G inh, eIF4H inh, PABP FP inh)
O=C(/N=C1\NC(=O)C(F)(C(F)(F)F)S1)NC1CCCCC1 (configuration not stated)	eIF4E-4G inh 44, eIF4H inh 122
Cc1ccc(/C=N/c2sc3c(c2C(N)=O)CCCC3)o1	eIF4H inh 73.6
O=C(/C=C/c1ccc([N+](=O)[O-])cc1)/C=C/c1ccco1	eIF4H inh 61, PABP FP inh active (no result: eIF4E-4G inh)
COc1ccc(-n2c(CN3CCC(C(N)=O)CC3)nc3ccc([N+](=O)[O-])cc3c2=O)c(OC)c1	eIF4H inh active
CCOc1cc(C2NC(=O)CCC2[N+](=O)[O-])cc(Br)c1OCC (configuration not stated)	none (no result: eIF4E-4G inh)
CCOC(=O)C1(Cc2cccc(OC)c2)CCCN(Cc2cc(C(C)C)n[nH]2)C1 (configuration not stated)	none
Cc1ccccc1-c1n[nH]c(=S)n1/N=C/C=C/c1ccco1	eIF4H inh 82.1, PABP FP inh active
Cc1cc(C)cc(OCCCC(=O)O)c1	none
Cc1cccc(C)c1NC(=O)CCCSc1nnc(-c2ccco2)o1	none (no result: eIF4H inh, PABP FP inh)
CO/N=C/c1ccc(N2CCOCC2)c([N+](=O)[O-])c1	none
COCCNC(=O)C1(C)CCCN(C(=O)c2ccccc2C(F)(F)F)C1 (configuration not stated)	none (no result: eIF4E-4G inh, eIF4H inh, PABP FP inh)
CCN1CCN(C(c2ccc(C(F)(F)F)cc2)c2ccc3cccnc3c2O)CC1 (configuration not stated)	PABP1 MLLE inh 40.6 (no result: eIF4E-4G inh)
Nc1ccc(N)c(C(=O)O)c1	eIF4E-4G inh 94 (no result: eIF4H inh, PABP FP inh)
CC1C2(C)OC(=N)C(C#N)(C(C)O2)C1(C#N)C#N (configuration not stated)	PABP1 MLLE inh 64
Cc1ccc(-c2csc3ncnc(SCc4ccc(C(=O)O)cc4)c23)cc1	eIF4H inh 95
O=C(Nc1ccccn1)C(c1ccccc1)c1ccccc1	none (no result: eIF4E-4G inh, eIF4H inh, PABP FP inh)
CCOc1ccc(C2C(C#N)=C(N)N(c3sc4c(c3C#N)CCCC4)C3=C2C(=O)CCC3)cc1 (configuration not stated)	eIF4H inh inconclusive, PABP FP inh active
O=C(Nc1ccncc1)c1cc(-c2ccccn2)nc2ccccc12	none
Cc1cccc(C)c1NC(=O)c1cc(-c2ccccn2)nc2ccccc12	eIF4H inh active
Cc1ccc(/C([O-])=C(/C(=S)NCc2ccco2)[n+]2ccccc2)cc1	eIF4H inh 75.9, PABP FP inh active (no result: PABP1 MLLE inh)
O=C1CC(c2ccccc2)Oc2cc(O)cc(O)c21 (configuration not stated)	eIF4E-4G inh 96
Cc1ccc(-n2nnnc2-c2ccccc2)cc1	none
O=C(CCl)Nc1ccc(-c2ccccc2)cc1	none
C[C@@H]1CN([C@@H](C)CO)C(=O)CCCn2nncc2CO[C@H]1CN(C)Cc1ccncc1	none (no result: eIF4E-4G inh, eIF4H inh, PABP FP inh)
O=C(NN=C1CCN(Cc2ccccc2)CC1)c1cc2ccccc2cc1O	eIF4H inh 96.6, PABP FP inh active
Nc1nonc1C(=O)N/N=C/c1ccc(-c2cccc(C(=O)O)c2)o1	eIF4H inh 55 (no result: PABP1 MLLE inh)
O=C1C(Cl)=C(N2CCCCC2)C(=O)C(Cl)=C1c1cnc(N2CCCCC2)s1	eIF4E-4G inh 37.2[fluorescence artefact?], eIF4H inh inconclusive, PABP1 MLLE inh 48.4
Cc1cccn2c(CNCCCn3ncc4ccccc43)c(C(=O)N3CCCCC3)nc12	PABP FP inh active
CC(=O)Nc1cccc2cc(O)ccc12	none (no result: eIF4E-4G inh, eIF4H inh, PABP FP inh)
O=C1CCCCC1Sc1nnc(-c2ccc3c(c2)OCO3)o1 (configuration not stated)	eIF4H inh 9.7, PABP FP inh active
C=CCN(CC=C)c1ncnc2[nH]ncc12	none (no result: eIF4E-4G inh, eIF4H inh, PABP FP inh)
CCCCCCCCCCCCCCCCn1cc[n+](CC(C)=O)c1	eIF4E-4G inh 68.4
COCOCCn1cc(CN2CCS(=O)(=O)N(Cc3ccc(-c4ccc(OC)cc4)cc3)C(C)C2=O)nn1 (configuration not stated)	none (no result: eIF4E-4G inh, eIF4H inh, PABP FP inh)
Cc1c(O)nc(SCC(=O)Nc2ccc3c4c(cccc24)CC3)n(-c2ccccc2)c1=O	none
COC(=O)c1ccc(Oc2nc(NC(C)C)nc(NC(C)C)n2)cc1	eIF4E-4G inh 97
